# Shown are actives, neighbours in structure and some others; about 2% of the full set was active somewhere.
# M4 PAM – positive allosteric modulators of human muscarinic M4 receptor; 0.4% of 360,000 active; activation, % at 3 µM; AID 624126; CHO-K1 hM4/Gqi5, Fluo-8 calcium fluorescence, ACh EC20; 0% = ACh EC20, 100% = maximal ACh;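 active = activation above its plate's cutoff, the mean activation of sample wells plus 3 SD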
# Target sequence (P08173 whole entry, looked up): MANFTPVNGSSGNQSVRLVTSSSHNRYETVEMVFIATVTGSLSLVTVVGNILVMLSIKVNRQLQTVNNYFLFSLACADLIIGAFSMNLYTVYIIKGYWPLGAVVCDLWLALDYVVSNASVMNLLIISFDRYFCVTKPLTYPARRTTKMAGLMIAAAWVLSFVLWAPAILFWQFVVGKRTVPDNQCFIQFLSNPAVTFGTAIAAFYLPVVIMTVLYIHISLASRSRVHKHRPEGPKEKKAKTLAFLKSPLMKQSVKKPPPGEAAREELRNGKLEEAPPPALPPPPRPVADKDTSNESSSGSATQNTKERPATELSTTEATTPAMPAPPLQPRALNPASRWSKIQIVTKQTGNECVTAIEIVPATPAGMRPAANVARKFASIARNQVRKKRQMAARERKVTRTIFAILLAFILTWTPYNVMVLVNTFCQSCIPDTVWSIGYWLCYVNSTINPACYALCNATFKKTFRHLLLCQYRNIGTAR
# M4 antag – CHRM4 antagonism in calcium assay; P08173; 0.73% of 360,000 active; inhibition, % at 3 µM; CHO-hM4 cells, ACh EC80, Fluo-8 calcium fluorescence; AID 624125;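 active = inhibition above its plate's cutoff, the mean inhibition of sample wells plus 3 SD, cut at about 27% in these data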;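 also: 0% = acetylcholine EC80 with DMSO and 100% = DMSO without agonist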
# CHO-K1 Ca PAM – nonselective activator or artifact in parental CHO-K1 calcium assay; ATP EC20, Fluo-8 calcium fluorescence; 0% at ATP EC20, 100% at ATP max; activation, % at 3 µM; 0.02% of 360,000 active;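 active = activation above the run cutoff, the mean activation of all test compounds plus 3 SD, cut at about 40% in these data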;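 also: peak over basal fluorescence ratio in a 140 s read after ATP addition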
# CHO-K1 Ca antag – M1 antagonist counterscreen hit in parental CHO-K1 cells; ATP-induced calcium, Fluo-8 fluorescence; inhibition, % at 3 µM; 0.6% of 360,000 active; AID 602250;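 active = inhibition above a per-plate cutoff, the plate's mean sample inhibition plus 3 SD, cut at about 24% in these data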;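 also: 0% = DMSO plus EC80 ATP and 100% = DMSO alone without ATP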
# M4 ag – CHRM4 agonism in calcium assay; P08173; CHO-K1 hM4/Gqi5, Fluo-8 calcium fluorescence; vehicle 0%, full acetylcholine response 100%; activation, % at 3 µM; 0.14% of 360,000 active;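 active = activation above the run mean over all test wells plus 3 SD, cut at about 32% in these data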;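 also: peak over basal fluorescence ratio per well then scaled between controls; 0% = DMSO wells and 100% = acetylcholine at EC100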
# M1 ag parental – nonselective activator or artifact in parental CHO-K1 cells. Fluo-8 calcium fluorescence; scaled to maximal ATP response, vehicle zero. activation, % at 3 µM. 0.48% of 360,000 active. AID 602248; in the data active = activation above about 15%;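 also: untransfected CHO-K1 host cells lacking M1 receptor as counterscreen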
# Numbers without * were called inactive; + = active, no number.
SMILES,M4 PAM,M4 antag,CHO-K1 Ca PAM,CHO-K1 Ca antag,M4 ag,M1 ag parental
Cc1cc(OCC(=O)Nc2ncn[nH]2)ccc1Cl,2.0,-6.4,-7.2,8.5,1.3,0.2
O=c1[nH]c(C2CCN(S(=O)(=O)c3cccc(Cl)c3)CC2)nc2c1nnn2Cc1ccccc1,-18.3,96.1*,14.8,-8.0,0.1,0.9
CCOC(=O)N1CCN(C(=O)C2CCCCC2)CC1,1.0,-7.3,13.2,-1.1,-0.1,2.7
Cn1c(=O)cc(OCCCC(=O)Nc2cccnc2)c2ccccc21,20.8,36.6*,3.3,-3.9,1.9,0.6
CC1=C([N+](=O)[O-])C(c2ccccc2Cl)NC(=O)N1C (stereo not drawn),-4.5,2.3,23.4,-10.4,0.5,17.1*
CC(C)NC(=O)CCCc1ccccc1,29.4*,-0.8,-6.4,13.6,2.0,-0.1
Cc1cccc(C(=O)NC(C)C(c2cccs2)N2CCOCC2)c1 (stereo not drawn),-15.3,3.5,11.7,-3.4,3.1,15.3*
Cn1c(-c2ccc3c(c2)OCO3)cnc1N,3.2,-0.6,17.5,-12.0,0.8,0.3
COc1ccc(C(=O)O)cc1NC(=S)NC(=O)c1ccc(-c2ccc(Cl)cc2)o1,4.3,-2.4,15.7,-1.4,0.7,0.2
O=C(O)C1CCCN1S(=O)(=O)c1ccccc1 (stereo not drawn),38.9*,-6.8,18.1,5.5,1.5,0.3
COC(=O)CCCC1=CC2=CC(=O)C(C)(OC(=O)c3cccs3)C(=O)C2=CN1c1ccc(OC)cc1 (stereo not drawn),4.5,26.8*,15.5,-10.3,0.5,0.4
COc1ccc(Br)c(Cn2c(C)c(C(=O)NCc3cccc([N+](=O)[O-])c3)sc2=O)c1,-15.9,30.8*,1.6,15.0,5.4,1.5
COc1cccc(NC(=O)c2ccncc2)c1,-0.1,7.0,14.4,-4.7,-0.1,0.3
O=C(O)c1ccc(NC(=S)NC(=O)c2ccc(-c3ccc(Br)cc3)o2)cc1,6.3,-7.1,-3.4,3.2,0.9,0.0
OCCOCCNc1ncnc2c1cnn2-c1ccc(Cl)cc1,-4.6,7.8,9.9,-2.2,4.2,2.6
COc1cc(NC(=O)c2cc(Cl)nnc2Cl)cc(OC)c1OC,-2.5,0.0,-13.3,11.9,1.0,0.1
COc1ccccc1OC(=O)CCN1c2ccccc2Sc2ccccc21,-2.1,-13.8,11.4,-8.0,-1.0,0.6
O=C(NCc1cccc(Cl)c1)NC(=O)c1csc([N+](=O)[O-])c1,-6.3,-2.4,19.9,-14.5,0.3,0.9
O=C(c1c(F)cccc1F)N(Cc1ccccn1)C1CC1,18.1*,-2.5,18.6,-11.2,1.3,0.3
CCCCn1nnnc1C(c1cccc2ccccc12)N1CCN(C/C=C/c2ccccc2)CC1 (stereo not drawn),-16.8,83.8*,0.5,13.7,0.9,1.2
CCCN1/C(=C2/SC(=S)N(CC)C2=O)C=Cc2ccccc21,3.5,4.0,9.0,-4.3,-0.4,-0.8
N#CC1=C2SCN(Cc3ccccc3)CN2C(=O)CC1c1ccc2c(c1)OCO2 (stereo not drawn),-0.8,11.0,-4.2,-1.9,7.9,1.8
CCCNc1cc(C)oc(=O)c1C(=O)CCC,11.2,-1.1,6.0,-15.7,-0.7,-0.2
Cc1c(NS(=O)(=O)c2cccc(C(=O)Nc3ccccc3)c2)c(=O)n(-c2ccccc2)n1C,0.1,2.7,13.0,-4.8,1.4,0.8
CC(=O)/C(C[N+]1(C)CCCCC1)=N\O,-16.9,34.5*,-3.5,10.9,0.6,0.1
SMILES,M4 PAM,M4 antag,CHO-K1 Ca PAM,CHO-K1 Ca antag,M4 ag,M1 ag parental
O=C(c1cccn(Cc2ccc(C(F)(F)F)cc2)c1=O)N1CCOCC1,13.5,-1.8,-7.6,1.8,0.9,0.6
Cc1c(C(C)NC(=O)c2cc(COc3cccc4cnccc34)on2)cnn1C (stereo not drawn),-8.9,-0.1,-12.2,5.0,14.5,15.8*
COc1ccc(-c2nc3c(c(SCC(=O)N4CCOCC4)n2)COC(C)(C)C3)cc1,23.0,4.5,-5.8,29.9*,-0.1,-0.1
COc1cccc(CN(C)C(=O)COc2cccc3c2OC(C)(C)C3)c1OC,21.7*,-8.4,-11.2,-2.6,5.3,0.6
FC(F)(F)c1nnc2c(Sc3ccccc3)nc3ccccc3n12,7.9,-3.5,-4.5,13.9,0.5,2.1
O=C(Nc1ccc(Br)cc1)c1ccc(F)c(S(=O)(=O)NCc2cccs2)c1,-10.1,23.8,0.1,28.3*,12.2,10.7
CCn1c(SCC(=O)O)nnc1-c1ccc2[nH]c(C)c(C)c2c1,-5.4,-7.1,6.8,3.7,0.9,0.3
CCCCCOCC1CC(C/C(C)=N/NC(N)=O)(C(=O)OCC)C(=O)O1 (stereo not drawn),-13.6,5.2,1.2,-2.8,0.2,0.2
Cc1c(C(=O)N2CCN(c3ccccn3)CC2)oc2c1C(=O)CC(C)(C)C2,-7.2,-6.5,1.2,-9.6,17.7,7.1
CN1/C(=C\C(=O)COC(=O)c2ccccc2O)C(C)(C)c2ccccc21,-20.9,6.0,5.1,5.3,7.1,17.4*
COc1ccc(N(CC(=O)NC(C)(C)C)C(=O)CCC(=O)Nc2nccs2)cc1,-0.8,-2.3,12.2,-3.4,-0.1,0.2
CCCCCCCCCCOC(=O)Cn1c(COc2ccccc2OC)[n+](C)c2ccccc21,-16.5,58.2*,-0.2,28.9*,6.8,17.4*
COc1ccccc1NC(=O)Nc1nc(C(N)Cc2ccc(Cl)cc2)cs1 (stereo not drawn),-3.8,34.5*,11.1,-1.0,51.5*,5.6
CCOC(=O)c1ccc(N2CC(O)=C(c3nc4ccccc4c(=O)[nH]3)C2=N)cc1,-12.1,16.0,-6.8,24.1*,1.0,1.1
CCn1cc(C(=O)N(C)c2ccc(OC)cc2OC)c2cc(OC)c(OC)cc2c1=O,13.7*,-26.9,8.7,-18.3,2.0,1.1
COCc1cc(C)nc(SCC(=O)Oc2ccc(Cl)cc2)c1C#N,-3.3,0.7,3.6,-12.5,18.6,1.2
C[C@H]1CN([C@@H](C)CO)C(=O)Cc2cc(NC(=O)C3CC3)ccc2O[C@H]1CN(C)Cc1ccc(Oc2ccccc2)cc1,-4.0,11.2,4.3,-12.0,10.0,0.9
CCOC(=O)c1cnc2ccc(Br)cc2c1NCCO,20.3*,-12.1,11.9,-7.0,1.5,1.1
Cc1cc(C)nc(/N=C(\N)Nc2ccc(C(C)C)cc2)n1,-20.6,-0.9,-3.5,4.0,20.4,16.1*
O=C(NCc1cccnc1)C1c2ccccc2C(=O)N1Cc1ccccc1 (stereo not drawn),-1.6,-1.3,9.7,3.8,-0.3,-0.1

# High-throughput results as filed in PubChem.
